We go through 32 molecules from the supplement of paper PMC12632987.

B1: GBRAPL2_0_7222 (protein)
chain: MEELKEEMLKLSIEEASEKAVKTIKEAVESGKYSLEEIAELIEEMAEVIGELLKKEKKEESVDIAIEAADKIREILEKVDPNLAAYAYSEIGAEIMEAEE
B2: GBRAPL2_0_7215 (protein)
chain: MEELVEEAKKLSVEEAAELFVKRVEELVESGKATREELEALVEAAAKVLGEKIKKNKNEEDLDIAAEAADRIREILAKVDPELAAYADSEIGAEIMEAFS
B3: GBRAPL2_0_7223 (protein)
chain: MEKLKEEMLKLSIEEASKKAVETVKEMVESGKYSLEEIEEKIEAMAEVLGELLKKEKKEEAEEIAIKAADEIRKILEKKDPNLAAFAYSEIGAEIMEARE
B4: GBRAPL2_0_7208 (protein)
chain: YKERIEEAKKLSPEEAYKALKELVKEIAEDKSISAEEREEILEEIIELAYEIYKKEKTEEAEKAFDEIVDLAVKAAAKVDPNLAAYIASFGGSLIMEAES
B5: GBRAPL2_0_7233 (protein)
chain: MEEIVEELKKLSVEEAAEYFVKKVKEMVESGKYSLEEIEELIEKLAEVLGEKLKKNKKEEDLDIAAEAADKVREILLKRDPNLAAFAASEIGAEIMEAWS
B6: GBRAPL2_0_7212 (protein)
chain: MEEILEEISKLSIEEAAEKAIKLVKELVESKSLSTEELFELAKKLLEIIVEKVKEENKEESLEIARETADEIYEILKKVDPKEAAYVYTEIMEKILELEE
B7: GBRAPL2_0_7214 (protein)
chain: MEEFLEELKKLSIEEAAKKAVEKVREMAESGKYSLEEIEEFVEKMAEVLGEKIKKEKKEESLDIAAEAADEIRKILEKVDPRLAAYADSEIGAEIMEAEE
B8: GBRAPL2_0_7213 (protein)
chain: MEEFLKELKSLSIEEAAEKFVKKIEEMAKSGKYSLEEIEEIVEEMAKVLGEKVKKEKKEESLDIAAEAADKVREILEKIDPNLAAYAYSEIGAEIMEAAE
B9: GBRAPL2_0_7240 (protein)
chain: MEALKAELLALSLEEAIARIEALTDEAVALIRADPEAGLAAAEELVEVLAEVVVERKDERLEEAVEAATDRLAAVVAEVDPREAAYLRAIMGSAIAEVES
B10: GBRAPL2_0_7210 (protein)
chain: MEKILEEAKKLSVEEAAEYAVETVEELVKSGSLSPEELAELAKELLKVLIEKVKENGKEEDVEIADETIDRVREILRPVDPRLAAYVATEGYSELLELEE
B11: GBRAPL2_0_7234 (protein)
chain: KEELLKELLSLSLEEAKKAIKELAEEVIKLIKEDPEKGIEKAIELAEVFAEYLIERKDEELAKVIDEAIDKIVKEVEKVDPNAAAEIASEIGSAIYEVES
B12: GBRAPL2_0_7207 (protein)
chain: YEKEIEKAKTLTPEEAFKALKKLVKKLAKDKSVSKEELEALLEAILDLAYEIMAKEKTEEAEKAFDEIAEEATKAAAKRDPNLAAYIASYAGSLLMEYES
B13: GBRAPL2_0_7227 (protein)
chain: IEEKIKEMSKLSIEEAAKKAVELVKEMAESGKYSLEEIEEFVEAAAEVLGKKIKEEKKEEGLDIADEAARKIREILSKVDPRLAAYAASEIGAAIMEAIS
B14: GBRAPL2_0_7229 (protein)
chain: IEEEIEEMKKLSIEEAAKRAVELVKEMAESGKYSLEEIAEFVEKAAEVLGEKLKEEKKEEGLDIAAEAADEIRKILSKIDPNLAAYAASEIGSEIMEVIS
B15: GBRAPL2_0_7228 (protein)
chain: IEEEIEKISKLSIEEAAKAAVELVKEMAESGKYSLEEIEEFVEKAAEVLEKKIKEEKKEESLDIAAETADEVRKILEKIDPNLAAYAASEIGSGIMEAIS
B16: GBRAPL2_0_7237 (protein)
chain: MEELLEKLLSLSLEEAKKEIKKLADEVIELLRKDPEKGKEAAEELAEVFSEYLEKTKNEELEEVIDEAIDKIVEEMSKIDPREAAYIDSIFGSAIMEVEG
B17: GBRAPL2_0_7226 (protein)
chain: MEETLEKIKKLSIKEAAEYVVEKVEELVKSGKYSLEEIEEIVSALADELGEKLKKENKEEGLDYAAEAADRIREILSKLDPNLAAFAYSEIGSEIMEAES
B18: GBRAPL2_0_7220 (protein)
chain: MEEFVKEMLELSIKEAAEAAVKYIKELVESGKYSLEEIEEAVEKIAEVLGEKLKKEKKEEAEDIAMEAADEIRKILSEKDPNLAAYAYSEIGAEIMEAWS
B19: GBRAPL2_0_7216 (protein)
chain: MEELVEEARKLSIEEAAKLFVEKVKELVESGKATDEELMELVEAGAKVLGEKLKKEKKEEGLDIAMKAADEIREILEKKDPNLAAYAYSEIGAEIMEAAS
B20: GBRAPL2_0_7224 (protein)
chain: MEEWIEKLKKLSIEEAAALVVEKIKELVESGKYSLEEIAEIVEKLARVLGEKLKEENKEEGLDLAAKAADEIRKILEKVDPNLAAFADSEIGSEIMEASS
B21: GBRAPL2_0_7225 (protein)
chain: MEEELEKLKKLSIEEAAKYVVEKVKELVESGKYSLEEIADIVEKLARVLGEKLKEENKEEGLDLAAKAADEIRKILSKLDPNLAAYADSEIGAEIMEASS
B22: GBRAPL2_0_7219 (protein)
chain: MEEKVEEMKKLSIKEAAEAAVKLIKEMVESGKYSLEEIAEAVEKLAEVLGEKLKKEKKEEAEDIALEAARKIREILAKRDPNLAAYAYSEIGAEIMEASS
B23: GBRAPL2_0_7230 (protein)
chain: IEERVEEMSKLSIEEAAAYAVEKVREMAESGEYSLEEIEEFVEKAAEVLGKKLKEEKKEEGLDIAAEAAREIREILSKVDPRLAALAESEIGAAIMEAEL
B24: GBRAPL2_0_7238 (protein)
chain: AEELLKKLLEASVEEAIAAIKEAAEKAVKEIEKDPEAGLKAAEELAEVFAEVIIERKNEEVIKAVEEAADRIVAAAAKVDPNAAAYIASIIGSALYEYES
B25: GBRAPL2_0_7236 (protein)
chain: MEELLKRLLSLSLEEAKKEIKELAEKAIKLIKKDPEKGIKYAEELAKVFAEYLEKTKNEELAEVIDEAIDKIVEEVAKVDPNAAAAIASEIGSALYEVES
B26: GBRAPL2_0_7211 (protein)
chain: MEEILEKAKKLSVEEAAKYAVETVKSLVESGSLSPEELAELATKLLKVLIEKVKKDGKEESVEIAVETADKIREILKPVDPNLAADVDTEALSEILELEE
B27: GBRAPL2_0_7232 (protein)
chain: MEEKIEELKKLSVEEAAKYFVETVKEAVESGKYSLEEIAELIEKMAEVLGEKLKEVKKEEAIDIAAKAADEVRKILSKLDPNLAAYAASEIGAEIMEAWS
B28: GBRAPL2_0_7217 (protein)
chain: MEELIEKAKELSVEEAAELFVEEVKRLVESGKATDEELMELVEKAAEVLEEKMKESKDEEDEDIALEAADRIREILAEKDPRLAAYAYSEIGAGIMEASS
B29: GBRAPL2_0_7239 (protein)
chain: MEELLKELLSLSLEEAKKKIKEKTEEAVKLIRKDPEKGLKYAEELVEVFAEVVVERKNEELEEVVDEATDRLVEEAAKIDPNEAAYLAAIRGSAIAEVEL
B30: GBRAPL2_0_7218 (protein)
chain: MEELVEKARKLSVEEAAELFVEKVRELVESGKATDEELEALVEAAAEVLEEKIKKNKNEKDLDIAAEAADRIREILAKKDPRLAAFADSEIGAGIMEAAS
B31: GBRAPL2_0_7221 (protein)
chain: MEKLVEEMKKLSVEEAAERFVKEIKEAVESGKYSLDEIAELIEAMAKVLGELLKKNKKEEDFDIAMKAADEVRKILEKVDPNLAAYAYSEIGAEIMEAEE
B32: GBRAPL2_0_7209 (protein)
chain: YKERIEEAKKLSPEEAFKALKKLVKELAEDDSVSLEELEEILEAILELAYEIYKKEKTEEAEKAFDEIVDLATEAAAKRDPRLAAYIATFGGSLIMEAEL

GABARAPL2, P60520, sequence (P60520 whole entry, the tested form may be a part): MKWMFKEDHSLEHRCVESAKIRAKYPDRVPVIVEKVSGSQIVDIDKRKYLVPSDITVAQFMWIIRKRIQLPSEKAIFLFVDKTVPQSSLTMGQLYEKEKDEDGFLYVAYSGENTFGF

This assay deals with GABARAPL2, P60520. Put plainly: median log2 fold change of GCK-ALFA target abundance (FLAG IP / Myc IP barcode read proportion) (log2 ratio); each designed protein is fused to an ALFA-tag nanobody in HEK293 cells to bring the named protein to FLAG-tagged glucokinase (GCK); Myc marks an untargeted standard; higher = target protein stabilised (more abundant). The conditions noted are these: target protein: 3xFLAG-MCP-GCK-ALFA reporter; HEK293 landing pad (RPLP). In outline:
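The readout is target abundance, the per-binder median log2 ratio of FLAG to Myc barcode read proportions. It came from HEK293 landing-pad cells carrying a recombined ALFA-nanobody-fused binder library, induced with 2 μg mL^−1 doxycycline and transfected with a plasmid for a FLAG-tagged target and a Myc-tagged standard. After 48 h, lysates were immunoprecipitated with anti-FLAG and anti-Myc, and circular RNA barcodes were reverse transcribed, amplified and sequenced. Each barcode needed a proportion of at least 10^−7 in both replicates and each binder at least 3 barcodes per replicate, a pseudocount of 10^−6 was added, and the replicates were pooled.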
For B1, the “median log2 fold change” value worked out at 0.133. For B2 the value was 0.0633. For B3 the value was 0.33. For B4 the value was 0.152; for B5, 0.0153. B6: the “median log2 fold change” value turned out to be 0.328. For B7 the value was 0.0795. For B8 the value was -0.118; for B9, 0.0165; for B10, -0.00179.

Consider B11, for which the “median log2 fold change” value is 0.244. For B12 the value was -0.0647; for B13, 0.213; for B14, -0.0242. For B15 the value was 0.048; for B16, -0.0207; for B17, 0.24. For B18 the value was -0.0156; for B19, 0.169. Regarding B20, the “median log2 fold change” value amounted to 0.136.

As to B21, the “median log2 fold change” value was -0.0692. In the case of B22, the “median log2 fold change” value came to 0.00483.

As for B23, the “median log2 fold change” value is 0.138.

Take B24: the “median log2 fold change” value was 0.0105. For B25 the value was 0.224. For B26 the value was 0.109; for B27, 0.0832. For B28 the value was -0.0345; for B29, 0.0745.

Regarding B30, the “median log2 fold change” value was 0.21.

Take B31: the “median log2 fold change” value was 0.0252.

For B32, the “median log2 fold change” value is -0.227.
